# Measured values published in article PMC8384837, “Expanding the binding specificity for RNA recognition by a PUF domain”.
# Changes are numbered by the printed parent chain.
# Assays:
# Experiment in all cases: yeast three-hybrid, YBZ-1, SC-Leu-His + 0.5 mM 3-AT, 4 days
# Details in all cases: tags: N-Gal4 AD-HA kept; label: inside an RPR1-promoter hybrid RNA with tandem MS2 sites; ssRNA
# [1] = target: PUM1 PUF domain R2-EWS (Homo sapiens, UniProt Q14671 828-1176, N899E;Y900W;Q903S)
# In short: (§1)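 The interaction score is the log change in how often each variant appears, from input to selection. Frequencies came from PCR-amplified, Illumina-sequenced repeat regions of Pumilio-1 PUF domain libraries grown in strain YBZ-1 (LexA–MS2 coat fusion, HIS3 reporter) alongside matching RNA elements. Input plates were SC-Leu and selection plates were SC-Leu-His + 0.5 mM 3-AT, each for four days, and the log2 calculation used a pseudocount of 1 where a variant was absent.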
# [2] = target: PUM1 PUF domain R3-LFS (Homo sapiens, UniProt Q14671 828-1176, C935L;R936F;Q939S)
# In short: as §1
# [3] = target: PUM1 PUF domain R3-ASE (Homo sapiens, UniProt Q14671 828-1176, C935A;R936S;Q939E)
# In short: as §1
# [4] = target: PUM1 PUF domain R3-WCS (Homo sapiens, UniProt Q14671 828-1176, C935W;R936C;Q939S)
# In short: as §1
# [5] = target: PUM1 PUF domain R8-LRK (Homo sapiens, UniProt Q14671 828-1176, N1122L;Y1123R;Q1126K)
# In short: as §1
# [6] = target: PUM1 PUF domain R1-NWG (Homo sapiens, UniProt Q14671 828-1176, S863N;R864W;Q867G)
# In short: as §1
# [7] = target: PUM1 PUF domain R3-VWC (Homo sapiens, UniProt Q14671 828-1176, C935V;R936W;Q939C)
# In short: as §1
# [8] = target: PUM1 PUF domain R5-RNI (Homo sapiens, UniProt Q14671 828-1176, C1007R;R1008N;Q1011I)
# In short: as §1
# [9] = target: PUM1 PUF domain R7-GCG (Homo sapiens, UniProt Q14671 828-1176, S1079G;N1080C;E1083G)
# PUM1 PUF domain R7-GCG, sequence (Q14671 828-1176 S1079G/N1080C/E1083G): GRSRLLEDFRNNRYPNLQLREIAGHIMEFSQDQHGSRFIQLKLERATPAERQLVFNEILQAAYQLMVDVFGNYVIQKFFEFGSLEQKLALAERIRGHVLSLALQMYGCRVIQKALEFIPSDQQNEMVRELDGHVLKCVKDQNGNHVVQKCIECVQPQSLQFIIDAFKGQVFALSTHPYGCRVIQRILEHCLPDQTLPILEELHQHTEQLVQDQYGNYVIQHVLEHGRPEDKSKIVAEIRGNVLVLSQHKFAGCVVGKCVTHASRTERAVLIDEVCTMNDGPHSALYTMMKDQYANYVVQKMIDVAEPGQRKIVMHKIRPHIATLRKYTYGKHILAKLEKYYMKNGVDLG
# In short: as §1
# [10] = target: PUM1 PUF domain R7-QSR (Homo sapiens, UniProt Q14671 828-1176, S1079Q;N1080S;E1083R)
# In short: as §1
# [11] = target: PUM1 PUF domain R4-VNT (Homo sapiens, UniProt Q14671 828-1176, N971V;H972N;Q975T)
# PUM1 PUF domain R4-VNT, sequence (Q14671 828-1176 N971V/H972N/Q975T): as the sequence (Q14671 828-1176 S1079G/N1080C/E1083G) above, with N144V, H145N, Q148T, G252S, C253N, G256E counted along it
# In short: as §1
# [12] = target: PUM1 PUF domain R4-TPE (Homo sapiens, UniProt Q14671 828-1176, N971T;H972P;Q975E)
# In short: as §1
# [13] = target: PUM1 PUF domain R4-SNV (Homo sapiens, UniProt Q14671 828-1176, N971S;H972N;Q975V)
# In short: as §1
# [14] = target: PUM1 PUF domain R4-DFI (Homo sapiens, UniProt Q14671 828-1176, N971D;H972F;Q975I)
# In short: as §1
# [15] = target: PUM1 PUF domain R4-EYQ (Homo sapiens, UniProt Q14671 828-1176, N971E;H972Y)
# In short: as §1
# [16] = target: T1, PUM1 PUF domain R6-MYG (Homo sapiens, UniProt Q14671 828-1176, N1043M;Q1047G)
# T1 sequence: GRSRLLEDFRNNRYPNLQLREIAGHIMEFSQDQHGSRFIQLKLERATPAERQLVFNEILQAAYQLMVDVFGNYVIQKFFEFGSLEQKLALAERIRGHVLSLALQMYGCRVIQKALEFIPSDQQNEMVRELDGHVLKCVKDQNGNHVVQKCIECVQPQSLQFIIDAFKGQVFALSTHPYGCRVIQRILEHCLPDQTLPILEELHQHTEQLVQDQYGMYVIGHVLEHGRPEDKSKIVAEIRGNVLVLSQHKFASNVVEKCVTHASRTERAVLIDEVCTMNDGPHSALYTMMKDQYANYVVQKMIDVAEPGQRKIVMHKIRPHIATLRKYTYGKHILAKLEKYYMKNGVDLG
# In short: as §1
# [17] = target: PUM1 PUF domain R8-KFR (Homo sapiens, UniProt Q14671 828-1176, N1122K;Y1123F;Q1126R)
# In short: as §1
# [18] = target: PUM1 PUF domain R3-ASY (Homo sapiens, UniProt Q14671 828-1176, C935A;R936S;Q939Y)
# In short: as §1
# [19] = target: T2, PUM1 PUF domain R6-RWS (Homo sapiens, UniProt Q14671 828-1176, N1043R;Y1044W;Q1047S)
# T2 sequence: T1 sequence with M216R, Y217W, G220S
# In short: as §1
# [20] = target: PUM1 PUF domain R4-NRC (Homo sapiens, UniProt Q14671 828-1176, H972R;Q975C)
# In short: as §1
sequence,measurement,setting,value
GGCUAGAACUAGUGGAUCCCCCGGCGCCCGGCGGCUCGAGCCCGGGUAAGUGUAAAAAGUCUGCAUGCCGCCGGGCGCCAUGCCUGCAGGUCGACUCUAGAAAACAUG,binding signal,[1],6.34 log2 enrichment (interaction score)
GGCUAGAACUAGUGGAUCCCCCGGCGCCCGGCGGCUCGAGCCCGGGUAAGUGUAAGUAGUCUGCAUGCCGCCGGGCGCCAUGCCUGCAGGUCGACUCUAGAAAACAUG,binding signal,[2],6.56 log2 enrichment (interaction score)
same,binding signal,[3],4.6 log2 enrichment (interaction score)
same,binding signal,[4],2.96 log2 enrichment (interaction score)
GGCUAGAACUAGUGGAUCCCCCGGCGCCCGGCGGCUCGAGCCCGGGUAAGCGUAAAUAGUCUGCAUGCCGCCGGGCGCCAUGCCUGCAGGUCGACUCUAGAAAACAUG,binding signal,[5],2.19 log2 enrichment (interaction score)
GGCUAGAACUAGUGGAUCCCCCGGCGCCCGGCGGCUCGAGCCCGGGUAAGUGUAAAUUGUCUGCAUGCCGCCGGGCGCCAUGCCUGCAGGUCGACUCUAGAAAACAUG,binding signal,[6],5.42 log2 enrichment (interaction score)
GGCUAGAACUAGUGGAUCCCCCGGCGCCCGGCGGCUCGAGCCCGGGUAAGUGUAAUUAGUCUGCAUGCCGCCGGGCGCCAUGCCUGCAGGUCGACUCUAGAAAACAUG,binding signal,[2],4.38 log2 enrichment (interaction score)
same,binding signal,[7],3.83 log2 enrichment (interaction score)
same,binding signal,[4],1.01 log2 enrichment (interaction score)
GGCUAGAACUAGUGGAUCCCCCGGCGCCCGGCGGCUCGAGCCCGGGUAAGUGUCAAUAGUCUGCAUGCCGCCGGGCGCCAUGCCUGCAGGUCGACUCUAGAAAACAUG,binding signal,[8],3.78 log2 enrichment (interaction score)
GGCUAGAACUAGUGGAUCCCCCGGCGCCCGGCGGCUCGAGCCCGGGUAAGUUUAAAUAGUCUGCAUGCCGCCGGGCGCCAUGCCUGCAGGUCGACUCUAGAAAACAUG,binding signal,[9],3.64 log2 enrichment (interaction score)
same,binding signal,[10],3.84 log2 enrichment (interaction score)
GGCUAGAACUAGUGGAUCCCCCGGCGCCCGGCGGCUCGAGCCCGGGUAAGUGUAUAUAGUCUGCAUGCCGCCGGGCGCCAUGCCUGCAGGUCGACUCUAGAAAACAUG,binding signal,[11],2.54 log2 enrichment (interaction score)
same,binding signal,[12],3.03 log2 enrichment (interaction score)
same,binding signal,[13],3.72 log2 enrichment (interaction score)
GGCUAGAACUAGUGGAUCCCCCGGCGCCCGGCGGCUCGAGCCCGGGUAAGUGUAAAGAGUCUGCAUGCCGCCGGGCGCCAUGCCUGCAGGUCGACUCUAGAAAACAUG,binding signal,[1],4.8 log2 enrichment (interaction score)
GGCUAGAACUAGUGGAUCCCCCGGCGCCCGGCGGCUCGAGCCCGGGUAAGUGUACAUAGUCUGCAUGCCGCCGGGCGCCAUGCCUGCAGGUCGACUCUAGAAAACAUG,binding signal,[11],0.69 log2 enrichment (interaction score)
same,binding signal,[14],3.24 log2 enrichment (interaction score)
same,binding signal,[15],3.27 log2 enrichment (interaction score)
same,binding signal,[13],3.34 log2 enrichment (interaction score)
GGCUAGAACUAGUGGAUCCCCCGGCGCCCGGCGGCUCGAGCCCGGGUAAGUGUAAAUAGUCUGCAUGCCGCCGGGCGCCAUGCCUGCAGGUCGACUCUAGAAAACAUG,binding signal,[16],4.1 log2 enrichment (interaction score)
same,binding signal,[17],6.77 log2 enrichment (interaction score)
same,binding signal,[18],2.58 log2 enrichment (interaction score)
same,binding signal,[2],3.98 log2 enrichment (interaction score)
same,binding signal,[19],6.05 log2 enrichment (interaction score)
same,binding signal,[5],1.28 log2 enrichment (interaction score)
same,binding signal,[15],1.61 log2 enrichment (interaction score)
same,binding signal,[13],1.05 log2 enrichment (interaction score)
same,binding signal,[20],3.78 log2 enrichment (interaction score)
